Screening data: PubChem BioAssay, National Center for Advancing Translational Sciences (NCATS)
MCF10A rerep: inducers of DNA re-replication in MCF 10A breast cells | MCF 10A DNA re-replication, Hoechst nuclear intensity, 48 h | Potency, µM (top dose mostly 46.1 µM), most hits filed as activators | actives 2.9% (n = 350,000) | AID 624296; also: nearly all actives have a fitted effect of over 50% in size
KB-3-1 cytotox: KB-3-1 parental cell cytotoxicity | KB-3-1 viability, CellTiter-Glo ATP luminescence, 72 h | Potency, µM (highest dose often 46.1 µM), hits mostly cytotoxic | actives 1.4% (n = 400,000); also: nearly all actives have a fitted effect of over 60% in size
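KB-3-1 cells, DMEM (no phenol red) + 10% FBS; compound by pin transfer, 72 h, 37 °C. Readout: CellTiter-Glo luminescence after 10 min. Data normalized, curve-fitted.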
SW480 rerep: induces DNA re-replication in SW480 colon adenocarcinoma cells; SW480 DNA re-replication, Hoechst DNA content imaging, 48 h; Potency, µM (top dose mostly 46.1 µM), actives largely listed as activators; actives 1.8% (n = 340,000); AID 624297; also: nearly all actives have a fitted effect of over 55% in size
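Image-based read-out: total Hoechst fluorescence of nuclei (405 nm excitation, 500-530 nm emission), with hits raising the fraction of high-intensity nuclei. SW480 colon cells incubated 48 hr with compounds at 37 C.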
PINK1 expr mod: changes PINK1 expression. PINK1 immunofluorescence, high-content cytometry, 24 h. Potency, µM (highest dose often 76.6 µM), actives largely listed as activators. actives 0.2% (n = 410,000); active = well fitted activation curve with a large enough effect; inconclusive = small, poorly fitted or top-dose-only effect; cell line not stated here; also: nearly all actives have a fitted effect of over 65% in size
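Stable cell line treated 24 h with compounds at 5 concentrations (CCCP controls), then fixed and immunostained for PINK1 plus nuclear and cell stains; PINK1 immunofluorescence quantified by laser-scanning microplate cytometry.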
KB-V1 MDR tox: kills drug-selected multidrug resistant KB-V1 cells; KB-V1 MDR cells viability, CellTiter-Glo, 72 h; Potency, µM (series often up to 46.1 µM), most hits filed as cytotoxic; actives 3.4% (n = 400,000); also: nearly all actives have a fitted effect of over 60% in size
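Cytotoxicity toward P-gp-expressing KB-V1 cells was determined as loss of CellTiter-Glo luminescence after 72 h at 37 degrees C. Compounds were tested in quantitative HTS format across a concentration range, with curves fitted to normalized data.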
Hits are given with their value; i = inactive; ? = inconclusive; nt = not tested or not shown; [ ] = another dose, or the depositor's remark. This is a sample that favours compounds with a hit; in the whole collection about 6.7% have one here. Unless noted, calls follow the shape of the dose curve; as a rule, active = well fitted curve in the direction sought with a large enough effect; inconclusive = small, poorly fitted or top-dose-only effect, or another doubt; inactive = no such curve, though single readings can be large; an effect the other way counts as inactive or inconclusive.

SMILES	MCF10A rerep	KB-3-1 cytotox	SW480 rerep	PINK1 expr mod	KB-V1 MDR tox
Cc1nn(Cc2ccc(Cl)cc2)c(C)c1NC(=O)c1cc(-c2ccc3c(c2)OCO3)on1	4.6µM	4.1µM	?	i	i
CCCCCN(C(=O)CCC(=O)OCc1ccccc1F)c1c(N)n(CCCC)c(=O)[nH]c1=O	i	?	i	i	i
Cc1nn(C)c(C)c1S(=O)(=O)N(CC(=O)NCCCOC(C)C)c1ccc(C(C)C)cc1	i	i	i	i	4.6µM
CSc1nn(Cc2cccc(Cl)c2)c(N(C(C)=O)C(C)=O)c1S(=O)(=O)c1ccccc1	nt	i	nt	?	i
CCN(C(=O)COC(=O)c1ccccc1Oc1ccccc1)c1c(N)n(Cc2ccccc2)c(=O)[nH]c1=O	i	i	i	i	i
O=C(Nc1ccc(Nc2ccccc2)cc1)c1ccc(Cl)cc1	i	i	i	i	i
COc1ccc(C(=O)NCC23C=CC(O2)C2C(=O)N(Cc4ccccc4)C(=O)C23)cc1 (stereo not drawn)	i	i	i	i	i
C=CCC[C@H](Cc1ccc(F)cc1)C(=O)OC[C@@H]1CCCN1C(=O)[C@@H](CC=C)CC(=O)NCCO	i	i	i	i	i
Cc1ccc(Nc2nc(CSc3nnnn3C)cs2)cc1	i	i	i	i	23µM
Cc1ccc(NC(=O)C2CCC(CNS(=O)(=O)c3cccc4nsnc34)CC2)c(Cl)c1 (stereo not drawn)	nt	i	nt	i	i
COc1ccccc1NC(=O)c1cc2c(=O)n(Cc3cccs3)ccc2nc1C	nt	nt	nt	i	nt
CCc1nc(N2CCCCC2C(=O)O)c2oc3ccccc3c2n1 (stereo not drawn)	i	i	i	i	i
COc1cccc(C(NC(C)=O)c2nc(-c3ccoc3)cs2)c1 (stereo not drawn)	nt	?	nt	i	i
O=C(O)c1ccc(N/N=C/c2cc3cc4c(cc3nc2Cl)OCCO4)cc1	13µM	i	?	i	i
Cc1c(Cl)cccc1NC(=S)NCCc1ccc(Cl)cc1	i	?	13µM	?	i
NC(N)=NN=C(c1ccc(F)cc1)c1ccc(C(F)(F)F)cc1	?	3.7µM	6.5µM	i	?
C=CC(=O)Nc1cccc(N(C)c2ccnc(Nc3ccc(N4CCN(C)CC4)cc3)n2)c1	14.6µM	?	?	i	i
O=C(Nc1ccccc1)NN(C(=O)CCl)c1ccccc1	8.2µM	23.1µM	5.8µM	i	?
COc1cccc(CNC(=O)COC(=O)C2CCN(c3ccc(C(F)(F)F)cn3)CC2)c1	i	i	i	i	i
COc1ccc(S(=O)(=O)N2CCCCCC2)cc1C(=O)NCc1cccs1	i	i	i	i	8.2µM
COc1ccc(/C=C/c2ccccn2)cc1	nt	23.1µM	nt	nt	i
COc1ccc(CCN2C(=O)CN(C3CCCCCC3)C(=O)C2c2ccc(C)cc2)cc1OC (stereo not drawn)	nt	nt	nt	i	nt
